{"source": "PubChem BioAssay (EPA / NIEHS)", "note": "More than one record can exist for a structure, and the calls need not agree. Active and inactive are the calls of the source. How the source made its calls: active means hit-call score of the fitted dose curve at least 0.9, where 1 is the maximum; inactive means score below 0.9."}
{"assay": "CCTE_Shafer_MEA_dev_per_burst_spike_percent: CCTE's Neural Network Formation Assay for Percent of Spikes in a Burst, Shafer Lab (AID 2284032)", "protocol": "CCTE_Shafer_MEA_dev assay is conducted using Axion Biosystems 48 well microelectrode array (MEA) plates and Maestro recording system. Each well of the MEA plate contains a grid of 16 microelectrodes embedded in the culture surface. Electrically active cells, such as neurons, can be cultured over the electrodes, and electrical activity in these cells can be recorded extracellularly. The spontaneous firing of neurons is captured from each electrode on a microsecond timescale providing both temporally and spatially precise data. […] The CCTE_Shafer_MEA_dev assay uses primary cultures of rat cortical neurons. Recordings are made on days post-plating 5, 7, 9 and 12. As these cultures mature over time, neural networks develop functional activity and form cohesive networks in which electrical activity can be highly coordinated. CCTE_Shafer_MEA_dev_per_burst_spike_percent is 1 of 19 assay components of the CCTE_Shafer_MEA_dev assay. It measures the percentage of spikes (action potential firings) in a single-electrode burst (temporally-clustered group of spikes) as the total number spikes in bursts divided by the total number of spikes during a recording in a microelectrode array (MEA) using Axion Biosystems Maestro 768 channel amplifier with the AxIS adaptive spike detector. The percent of spikes in bursts is averaged across the actively bursting electrodes to report a well-mean value. To collapse across multiple recordings made on days post-plating 5, 7, 9 and 12, the trapezoidal area-under-the-curve of the component is calculated.Data from the assay component CCTE_Shafer_MEA_dev_per_burst_spike_percent was analyzed into 1 assay endpoint. This assay endpoint, CCTE_Shafer_MEA_dev_per_burst_spike_percent, was analyzed in the negative analysis fitting direction relative to DMSO as the negative control and baseline of activity. Using a type of functional reporter, gain or loss-of-signal activity can be used to understand electrical activity.\nOn the day prior to culture, each well was coated thoroughly with 150 uL of 0.05% polyethyleneimine (PEI, Sigma Cat P3143) in 50 mM HEPES (Sigma Cat H7523) at a pH of 8. The plate was incubated at 37C for one hour. PEI was rinsed out with 500 uL of sterile water three times. Plates were stored at 4C until the day of culture. This culture was plated at a seeding density of 1.5 x 10^5 cells/well on a 48-well MEA plate, prepared as described above. Cells were administered via a 25 uL media/laminin ([…]; Sigma Cat L2020-1MG) drop directly onto the microelectrode array, as adding the cells with the laminin results in better attachment than pre-coating with laminin. After 2 hours, an additional 475 uL of cortical media was added and the cells returned to the incubator. Exposure starts at day 0 of plating and is continued over twelve days of network development until the experiment is terminated. Cells are fed with fresh medium on DIV 5 and 9, following the recordings on those days. The entire volume of media in the well is exchanged and any vehicle or compound treatment is renewed. Complete details are found in OP-NHEERL/ISTD/SBB/TJS/2015-03-r0 (available on request, email shafer.tim@epa.gov). Measurement of the electrical activity is non-invasive, and recordings can be made from the same plate over multiple different days of the culture. In cortical neurons, this allows for the measurement of extracellular action potentials over the period during which networks form in the MEA plate."}
{"smiles": "O=c1[nH]cc(F)c(=O)[nH]1", "AC50": "1.47 µM (active)"}
{"smiles": "C=CCc1ccc(O)c(OC)c1", "outcome": "inactive"}
{"smiles": "CC(=O)Oc1ccccc1C(=O)O", "outcome": "inactive"}
{"smiles": "CCCc1cc(=O)[nH]c(=S)[nH]1", "AC50": "22.9 µM (active)", "outcome": "inactive"}
{"smiles": "C[Si]1(C)O[Si](C)(C)O[Si](C)(C)O[Si](C)(C)O1", "outcome": "inactive"}
{"smiles": "CC(C)c1ccc(C(=O)N=C(N)N)cc1S(C)(=O)=O", "outcome": "inactive"}
{"smiles": "Cc1cc(=O)[nH]c(=S)[nH]1", "outcome": "inactive"}
{"smiles": "OC[C@@H](O)[C@@H](O)[C@H](O)[C@H](O)CO", "outcome": "inactive"}
{"smiles": "FC(F)(F)C(F)(F)C(F)(F)C(F)(F)C(F)(F)C(F)(F)CCI", "outcome": "inactive"}
